Assay outcomes as filed in PubChem.
nsP2pro inh: blocks chikungunya virus nsP2 protease peptide cleavage. Q8JUX6. FRET peptide cleavage, nsP2pro, fluorescence 1 h. Potency, µM (doses to about 24.9 µM), most hits filed as inhibitors. 31,000 tested, 1.1% active; further: nearly all actives have a fitted effect of over 60% in size
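Enzyme 150 nM, substrate 2.5 uM (both final); Tris-HCl 10 mM pH 8.0 + 0.01% Tween 20; cpd up to 25 uM, 7 pts; 15 min preinc., 1 h RT; fluorescence ex 525/em 598.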
nsP2 cell sec: secondary cell-based test for CHIKV nsP2 protease inhibitors | shares compounds with nsP2pro inh | cell-based CHIKV nsP2 protease reporter assay | Potency, µM (titrated, usually from 51.1 µM), most hits filed as inhibitors | 450 tested, 10% active | AID 1964100; further: nearly all actives have a fitted effect of over 70% in size
NSP2 full ctr: full-length CHIKV NSP2 protease inhibition, selectivity; shares compounds with nsP2pro inh; 410 tested, 39% active; Full-length CHIKV NSP2 protease enzymatic counterscreen; Potency, µM (series often up to 50.7 µM), most hits filed as inhibitors; further: nearly all actives have a fitted effect of over 65% in size
Furin counterscr: inhibits human furin in a CHIKV nsP2 protease selectivity counterscreen; Potency, µM (highest dose often 50.6 µM), most hits filed as inhibitors; shares compounds with nsP2pro inh; Recombinant human furin enzymatic counterscreen, fluorogenic substrate; 410 tested, 6% active
Target sequence (P09958 whole entry, looked up): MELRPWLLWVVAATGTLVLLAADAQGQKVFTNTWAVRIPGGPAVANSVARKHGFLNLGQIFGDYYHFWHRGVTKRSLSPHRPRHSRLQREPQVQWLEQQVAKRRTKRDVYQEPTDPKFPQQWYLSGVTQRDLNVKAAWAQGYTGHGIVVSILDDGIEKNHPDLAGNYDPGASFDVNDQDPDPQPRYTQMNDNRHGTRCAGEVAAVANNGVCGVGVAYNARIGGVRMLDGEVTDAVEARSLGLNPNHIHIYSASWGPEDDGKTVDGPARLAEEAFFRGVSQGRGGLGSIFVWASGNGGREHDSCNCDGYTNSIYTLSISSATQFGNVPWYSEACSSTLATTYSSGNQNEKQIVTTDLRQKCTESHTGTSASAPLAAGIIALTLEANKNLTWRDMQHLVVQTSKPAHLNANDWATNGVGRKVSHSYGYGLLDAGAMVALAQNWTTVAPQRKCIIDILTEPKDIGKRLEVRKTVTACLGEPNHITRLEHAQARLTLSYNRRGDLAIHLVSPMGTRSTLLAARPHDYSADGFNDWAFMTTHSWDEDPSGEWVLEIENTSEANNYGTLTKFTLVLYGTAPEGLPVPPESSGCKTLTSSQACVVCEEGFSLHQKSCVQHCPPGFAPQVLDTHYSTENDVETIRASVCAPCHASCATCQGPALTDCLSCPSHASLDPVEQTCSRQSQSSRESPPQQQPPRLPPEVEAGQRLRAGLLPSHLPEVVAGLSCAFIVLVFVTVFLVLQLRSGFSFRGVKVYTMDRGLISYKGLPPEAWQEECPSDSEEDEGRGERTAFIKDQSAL
nsP2 NS23 pep: selectivity test for CHIKV nsP2 protease inhibitors: endogenous NS2/3 peptide; AID 1964103; Purified CHIKV nsP2 protease, endogenous NS2/3 peptide cleavage; 410 tested, 34% active; shares compounds with nsP2pro inh; Potency, µM (top dose mostly 51 µM), most hits filed as inhibitors; further: nearly all actives have a fitted effect of over 55% in size
Papain counter: inhibits papain in a CHIKV nsP2 protease selectivity counterscreen; shares compounds with nsP2pro inh; purified papain protease activity, enzymatic inhibition; Potency, µM (top dose mostly 51 µM), actives largely listed as inhibitors; 410 tested, 5% active; AID 1964104
nsP2pro conf qHTS: confirmation of CHIKV nsP2 protease inhibitors; shares compounds with nsP2pro inh; CHIKV nsP2 protease enzymatic activity, qHTS; Potency, µM (top dose mostly 25.5 µM), actives largely listed as inhibitors; 410 tested, 43% active; AID 1964105; further: nearly all actives have a fitted effect of over 75% in size
HCV NS3 4A cs: inhibits HCV NS3/4A protease in an nsP2pro selectivity counterscreen; shares compounds with nsP2pro inh; HCV NS3/4A protease biochemical counterscreen; Potency, µM (doses to about 50.9 µM), hits mostly inhibitors; 410 tested, 20% active; AID 1964106; further: nearly all actives have a fitted effect of over 55% in size
Of the large screens only hits and unclear results are named; the others gave an inactive call (follow-up assays come after a bar, where shown). The sample as a whole holds a higher share of hits than the screen did. The call rests on the fitted dose curve.

O=c1cc(-c2cccnc2)oc2c(NCCc3ccccn3)nccc12	none
Cc1[nH]cnc1C[C@H]1CCc2c(C)c3ccccc3n2C1=O	nsP2pro inh inconclusive | nsP2 cell sec inactive | NSP2 full ctr inactive | Furin counterscr inactive | nsP2 NS23 pep inactive | Papain counter inactive | nsP2pro conf qHTS inactive | HCV NS3 4A cs inactive
CC(=O)c1c(C)oc2c1cc(NS(=O)(=O)c1c(C)cc(C)cc1C)c1ccccc12	none
COc1ccc([N+](=O)[O-])c(S(=O)(=O)c2ccccc2)n1	nsP2pro inh 2.2µM | nsP2 cell sec 1.8µM | NSP2 full ctr 13µM | Furin counterscr inconclusive | nsP2 NS23 pep 3.3µM | Papain counter inactive | nsP2pro conf qHTS 5.7µM | HCV NS3 4A cs inconclusive
CC1(C)O[C@H]2CC(=O)OC[C@@]23C1=C(O)C(=O)[C@]1(C)C3CC[C@@]2(C)[C@H](c3ccoc3)OC(=O)[C@H]3O[C@]321 (stereo partly drawn)	nsP2pro inh inconclusive | nsP2 cell sec inactive | NSP2 full ctr inactive | Furin counterscr inactive | nsP2 NS23 pep inactive | Papain counter inactive | nsP2pro conf qHTS inactive | HCV NS3 4A cs inconclusive
CCOc1ccc(NC(=O)c2nc(S(=O)(=O)Cc3ccccc3)ncc2Cl)cc1	none
O=C1N/C(=C\c2ccco2)C(=O)N1Cc1ccc(F)cc1	none
Nc1cc(-c2ccncc2)c[nH]c1=O	nsP2pro inh 3.5µM | nsP2 cell sec inactive | NSP2 full ctr inconclusive | Furin counterscr inactive | nsP2 NS23 pep inconclusive | Papain counter inactive | nsP2pro conf qHTS inconclusive | HCV NS3 4A cs inactive
O=C(O)c1ccc(-c2noc(-c3ccc(Cl)cc3)n2)cc1	none
C[N+]1(CC2CC2)CC[C@]23c4c5ccc(O)c4O[C@H]2C(=O)CC[C@@]3(O)[C@H]1C5 (stereo partly drawn)	none
COc1ccc(-n2nc(C(=O)O)c(=O)n(C)c2=O)cc1	none
CCOc1cc2ncc(C#N)c(Nc3ccc(F)c(Cl)c3)c2cc1NC(=O)/C=C/CN(C)C	none
Cc1cc(NC(=O)NCCN2CCC(O)(Cc3ccccc3)CC2)c2ccccc2n1	none
O=C(NCc1ccccc1)c1cnc2n1CCN(Cc1ccccc1)CC2	none
Clc1ccc(N2C[C@H]3CC[C@@H](C2)N3)nn1	nsP2pro inh 4.95µM | nsP2 cell sec inactive | NSP2 full ctr 4.11µM | Furin counterscr inconclusive | nsP2 NS23 pep 14.6µM | Papain counter inconclusive | nsP2pro conf qHTS 3.57µM | HCV NS3 4A cs inactive
Nc1cccc(S(=O)(=O)Nc2cnccc2C(=O)Nc2nc(-c3ccccc3)cs2)c1	none
O=C(OC1C[C@@H]2CC3C[C@@H](C1)N2CC3=O)c1c[nH]c2ccccc12 (stereo partly drawn)	none
C=CCNC(=O)C[C@@H]1CCN(C(=O)c2ccccc2)C[C@@H]1CC	none
C=C(CCO[C@@H]1O[C@H](CO)[C@@H](O)[C@H](O)[C@H]1O)C(=O)O	nsP2pro inh inconclusive | nsP2 cell sec inactive | NSP2 full ctr inactive | Furin counterscr inactive | nsP2 NS23 pep inactive | Papain counter inactive | nsP2pro conf qHTS inactive | HCV NS3 4A cs inactive
CC(=O)O[C@@H]1[C@@H](CO)O[C@@](CO)(O[C@H]2O[C@H](COC(=O)/C=C/c3ccccc3)[C@@H](O)[C@H](O)[C@H]2O)[C@H]1O	none
COc1ccc(OC)c(-c2nc3cc4c(cc3cc2CN2CCCOCC2)OCO4)c1	none
CSCCNc1nc(SCCC(F)(F)F)nc2c1ncn2[C@@H]1O[C@H](COP(=O)(O)OP(=O)(O)C(Cl)(Cl)P(=O)(O)O)[C@@H](O)[C@H]1O	none
CCOC(=O)c1cn(C2CN(C(=O)Cc3cccc(Cl)c3)C2)nn1	none
NC(Cc1c[nH]c2ccc(O)cc12)C(=O)O (stereo not drawn)	nsP2pro inh inconclusive | nsP2 cell sec inactive | NSP2 full ctr inactive | Furin counterscr inactive | nsP2 NS23 pep inactive | Papain counter inactive | nsP2pro conf qHTS inactive | HCV NS3 4A cs inactive
O=C(O)c1ccc(-c2ccc3ncnc(N4CCOCC4)c3c2)o1	none
COCC1CN(Cc2cccc(OC(F)(F)F)c2)CC12CCNCC2 (stereo not drawn)	none
CN(C)CCNc1cc(-c2ccc3ccccc3n2)c2cc[nH]c2n1	none
Cc1cc(C)nc(NC(=S)N2CCN(c3cc(C(F)(F)F)nc4ccc(C(F)(F)F)cc34)CC2)c1	none
C=C[C@@H]1C[C@]1(NC(=O)[C@@H]1C[C@@H]2CN1C(=O)[C@H](C(C)(C)C)NC(=O)O[C@@H]1C[C@H]1CCCCCc1nc3ccc(OC)cc3nc1O2)C(=O)NS(=O)(=O)C1CC1	none
C=C/C=C\CC1=C(C)[C@@H](OC(=O)[C@H]2[C@H](C=C(C)C)C2(C)C)CC1=O	none
O=[S+]1([O-])[C@@H](c2ccccc2)[C@H](COCc2ccccc2)CN1C1CC1	none
O=C(NCc1ccnc2[nH]ccc12)c1cncc(Br)c1	none
O=S(=O)(Nc1cc(Cl)c(Oc2cnc3ccccc3c2)c(Cl)c1)c1ccc(Cl)cc1Cl	none
CC(=O)N1c2nc(-c3ccco3)nn2C2(CCCCC2)[C@@H]2CCCC[C@@H]21	none
O=C(NCCCc1ccccc1)c1nc2sccn2c1-c1cccc(C(F)(F)F)c1	none
O=C1c2ccccc2NC(c2ccc(-c3ccc(C(F)(F)F)cc3)o2)N1O (stereo not drawn)	nsP2pro inh 10µM | nsP2 cell sec 20.6µM | NSP2 full ctr inactive | Furin counterscr inactive | nsP2 NS23 pep inactive | Papain counter inactive | nsP2pro conf qHTS inactive | HCV NS3 4A cs inactive
CN1CCN(c2ncnc3sc4c(c23)CCNC4)CC1	none
COc1ccc(Oc2c(Cl)cnn(-c3cc(C)cc(C)c3)c2=O)cc1	none
Cc1cc(C)nc(NC(=S)N2CCN(S(=O)(=O)c3cccc(C(F)(F)F)c3)CC2)c1	none
